Experimental data taken from the supplement of paper PMC6897291.
Structures can show the parent of a compound that is named as a salt.

Legend:
U-2932 [1] = assay: growth inhibition by drug alone (1 - RLU/untreated control) (fraction); higher = stronger inhibition; settings: 177Lu-lilotomab satetraxetan 0 ug/ml
In short: (§1)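 Compound doses on the pre-printed Selleck Cambridge Cancer Compound library plates were 10/100 nM for RIVA cells and 10/1,000 nM for U-2932 cells, seeded at 3,000 cells/well. Before seeding, cells were washed after 18 h with or without a radiolabelled anti-CD37 antibody conjugate (~600 MBq/mg; 0.5 µg/ml RIVA, 1 µg/ml U-2932). Growth inhibition was derived from RealTime-Glo luminescence relative to untreated no-drug control wells. Readings were taken daily starting on day 3, each after 1 h at 37°C, and each well's RLU was divided by the mean of 48 such wells per plate and subtracted from 1.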

RIVA [2] = assay: as above; settings: 177Lu-lilotomab satetraxetan 0 ug/ml
In short: as §1

U-2932 [3] = assay: growth inhibition by drug plus 177Lu-lilotomab satetraxetan (1 - RLU/untreated control) (fraction); higher = stronger inhibition; settings: 177Lu-lilotomab satetraxetan 1 ug/ml
In short: as §1

RIVA [4] = assay: as above; settings: 177Lu-lilotomab satetraxetan 0.5 ug/ml
In short: as §1

Structure (SMILES) | growth inhibition by drug alone (U-2932 [1]; 10 nM, time (day): 3) | growth inhibition by drug alone (U-2932 [1]; 10 nM, time (day): 4) | growth inhibition by drug alone (U-2932 [1]; 10 nM, time (day): 5) | growth inhibition by drug alone (U-2932 [1]; 10 nM, time (day): 6) | growth inhibition by drug alone (U-2932 [1]; 1000 nM, time (day): 3) | growth inhibition by drug alone (U-2932 [1]; 1000 nM, time (day): 4) | growth inhibition by drug alone (U-2932 [1]; 1000 nM, time (day): 5) | growth inhibition by drug alone (U-2932 [1]; 1000 nM, time (day): 6) | growth inhibition by drug alone (RIVA [2]; 10 nM, time (day): 3) | growth inhibition by drug alone (RIVA [2]; 10 nM, time (day): 4) | growth inhibition by drug alone (RIVA [2]; 10 nM, time (day): 5) | growth inhibition by drug alone (RIVA [2]; 10 nM, time (day): 6) | growth inhibition by drug alone (RIVA [2]; 100 nM, time (day): 3) | growth inhibition by drug alone (RIVA [2]; 100 nM, time (day): 4) | growth inhibition by drug alone (RIVA [2]; 100 nM, time (day): 5) | growth inhibition by drug alone (RIVA [2]; 100 nM, time (day): 6) | growth inhibition by drug plus 177Lu-lilotomab satetraxetan (U-2932 [3]; 10 nM, time (day): 3) | growth inhibition by drug plus 177Lu-lilotomab satetraxetan (U-2932 [3]; 10 nM, time (day): 4) | growth inhibition by drug plus 177Lu-lilotomab satetraxetan (U-2932 [3]; 10 nM, time (day): 5) | growth inhibition by drug plus 177Lu-lilotomab satetraxetan (U-2932 [3]; 10 nM, time (day): 6) | growth inhibition by drug plus 177Lu-lilotomab satetraxetan (U-2932 [3]; 1000 nM, time (day): 3) | growth inhibition by drug plus 177Lu-lilotomab satetraxetan (U-2932 [3]; 1000 nM, time (day): 4) | growth inhibition by drug plus 177Lu-lilotomab satetraxetan (U-2932 [3]; 1000 nM, time (day): 5) | growth inhibition by drug plus 177Lu-lilotomab satetraxetan (U-2932 [3]; 1000 nM, time (day): 6) | growth inhibition by drug plus 177Lu-lilotomab satetraxetan (RIVA [4]; 10 nM, time (day): 3) | growth inhibition by drug plus 177Lu-lilotomab satetraxetan (RIVA [4]; 10 nM, time (day): 4) | growth inhibition by drug plus 177Lu-lilotomab satetraxetan (RIVA [4]; 10 nM, time (day): 5) | growth inhibition by drug plus 177Lu-lilotomab satetraxetan (RIVA [4]; 10 nM, time (day): 6) | growth inhibition by drug plus 177Lu-lilotomab satetraxetan (RIVA [4]; 100 nM, time (day): 3) | growth inhibition by drug plus 177Lu-lilotomab satetraxetan (RIVA [4]; 100 nM, time (day): 4) | growth inhibition by drug plus 177Lu-lilotomab satetraxetan (RIVA [4]; 100 nM, time (day): 5) | growth inhibition by drug plus 177Lu-lilotomab satetraxetan (RIVA [4]; 100 nM, time (day): 6)
CCN(CC)CCCC(C)Nc1nc(C)cc(Nc2ccc3nc(C)cc(N)c3c2)n1 (stereo not drawn) | 0.0927 | 0.0716 | -0.114 | -0.134 | 0.0662 | 0.0733 | -0.022 | -0.107 | -0.0541 | -0.0225 | -0.0658 | -0.279 | -0.31 | -0.199 | -0.249 | -0.391 | 0.0413 | 0.106 | 0.161 | 0.181 | 0.092 | 0.11 | 0.165 | 0.255 | 0.572 | 0.606 | 0.627 | 0.625 | 0.489 | 0.538 | 0.548 | 0.545
CCOC(=O)C1=C[C@]2(CC)CCCN3CCc4c(n1c1ccccc41)[C@@H]32 [Vinpocetine (Cavinton)] | -0.0944 | -0.0619 | -0.0289 | 0.127 | 0.0303 | 0.0355 | 0.0149 | 0.00297 | -0.107 | -0.13 | -0.129 | -0.167 | 0.0294 | -0.03 | -0.0621 | -0.112 | -0.0659 | -0.0355 | -0.00313 | 0.159 | 0.000715 | 0.0172 | 0.0304 | 0.134 |  |  |  |  |  |  |  | 
COc1cc(N2CCC(N3CCN(C)CC3)CC2)ccc1Nc1ncc(Cl)c(Nc2ccccc2S(=O)(=O)C(C)C)n1 | 0.0279 | 0.0267 | -0.0689 | -0.173 | 0.411 | 0.377 | 0.328 | 0.37 | -0.00616 | -0.0284 | -0.166 | -0.627 | -0.194 | -0.141 | -0.341 | -0.647 | -0.0224 | 0.0234 | 0.0221 | 0.0517 | 0.226 | 0.3 | 0.325 | 0.525 |  |  |  |  |  |  |  | 
CCOC(=O)[C@@H](C)Oc1cccc2c(=O)n(CC(=O)Nc3ccc4c(c3)OCCO4)ccc12 | -0.0226 | -0.00751 | 0.0431 | 0.176 | -0.114 | -0.0578 | -0.0945 | -0.15 | -0.12 | -0.131 | -0.182 | -0.361 | 0.0368 | -0.0449 | -0.0731 | -0.142 | -0.0102 | 0.0168 | 0.0306 | 0.145 | -0.139 | -0.0327 | -0.0266 | -0.0505 |  |  |  |  |  |  |  | 
CC(C)[C@H](C(=O)Nc1ccc(C(=O)NO)cc1)c1ccccc1 | 0.0244 | 0.00418 | -0.0183 | -0.000531 | 0.96 | 0.964 | 0.973 | 0.98 | -0.0258 | -0.0463 | -0.0451 | -0.103 | 0.935 | 0.907 | 0.897 | 0.884 | 0.037 | 0.0315 | 0.0282 | 0.152 | 0.961 | 0.969 | 0.978 | 0.985 | 0.524 | 0.584 | 0.602 | 0.599 | 0.939 | 0.934 | 0.937 | 0.94
N#Cc1ccc(NC(=O)Nc2ccccc2Br)c2n[nH]nc12 | 0.122 | 0.0624 | -0.115 | -0.0627 | 0.0674 | 0.0714 | -0.0804 | -0.0945 | -0.0525 | 0.00855 | -0.101 | -0.43 | -0.383 | -0.198 | -0.264 | -0.513 | 0.0243 | 0.065 | 0.134 | 0.142 | 0.0797 | 0.0995 | 0.138 | 0.218 | 0.534 | 0.601 | 0.605 | 0.619 | 0.463 | 0.528 | 0.544 | 0.542
Fc1cc(-c2cccc3ncc(-c4cnn(C5CCNCC5)c4)nc23)cc(F)c1CN1CCOCC1 | 0.107 | 0.069 | -0.083 | -0.0936 | 0.0551 | 0.07 | 0.0444 | -0.14 | 0.0385 | 0.00291 | -0.0745 | -0.286 | -0.358 | -0.305 | -0.287 | -0.341 | 0.0469 | 0.0958 | 0.15 | 0.179 | 0.041 | 0.106 | 0.135 | 0.237 |  |  |  |  |  |  |  | 
Cn1cc(-c2ccc3nnc(Sc4ccc5ncccc5c4)n3n2)cn1 | 0.0784 | 0.0569 | -0.0234 | -0.0672 | 0.09 | 0.0464 | -0.0633 | -0.0059 | 0.0128 | 0.0644 | 0.0167 | -0.227 | -0.0367 | 0.0223 | 0.00017 | -0.0611 | 0.0469 | 0.105 | 0.177 | 0.212 | 0.0614 | 0.085 | 0.142 | 0.222 | 0.61 | 0.637 | 0.638 | 0.635 | 0.458 | 0.538 | 0.561 | 0.584
O=C1CN2Cc3c(ccc(Cl)c3Cl)N=C2N1 [Anagrelide hydrochloride] | 0.1 | 0.0554 | -0.0277 | -0.0568 | 0.0693 | 0.0958 | 0.0817 | 0.0377 | 0.16 | 0.111 | 0.0638 | -0.0807 | 0.214 | 0.214 | 0.119 | 0.0727 | 0.101 | 0.119 | 0.141 | 0.272 | 0.0494 | 0.088 | 0.102 | 0.224 |  |  |  |  |  |  |  | 
